Compound activity deposited in PubChem by National Center for Advancing Translational Sciences (NCATS).
Shown are actives, neighbours in structure and some others; about 21% of the full set was active somewhere.
ClpP mod: qHTS Assay for Activators of ClpP | ATP-dependent Clp protease proteolytic subunit (Bacillus subtilis (strain 168)), P80244 | AID 651965, 2013 | Potency, µM (titrated, usually from 57.5 µM), for the others: top-dose activity change, negative = active | purified B. subtilis ClpP, FRET peptide cleavage, 20 min | 340,000 compounds, 1.9% hits; active = well fitted falling curve with a large enough effect; inconclusive = small, poorly fitted or top-dose-only effect; inactive = no such curve, though single readings can be large or run the other way; note: potency is the fitted concentration of half-maximal effect; the source files actives as falling curves though it sought activators and does not explain the sign; nearly all actives have a fitted effect of over 65% in size
Target sequence (P80244 whole entry, looked up): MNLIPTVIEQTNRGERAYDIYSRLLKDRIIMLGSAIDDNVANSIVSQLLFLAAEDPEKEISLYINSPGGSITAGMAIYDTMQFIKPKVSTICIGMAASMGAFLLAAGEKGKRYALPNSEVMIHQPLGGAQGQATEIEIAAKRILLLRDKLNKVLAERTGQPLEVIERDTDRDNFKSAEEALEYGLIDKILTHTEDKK
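Purified B. subtilis ClpP, 10 microg/mL final in Tris/HCl pH8 with KCl, BSA, glycerol and Tween-20, cleaved an Abz/nitrotyrosine-quenched decapeptide. Fluorescence (ex 320, em 430) was read at 0 and 20 min at room temperature. Delta was normalized to 5.8 microM ADEP and DMSO/no-enzyme controls.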
DT40 TDP1 no CPT: qHTS for Inhibitors of human tyrosyl-DNA phosphodiesterase 1 (TDP1): qHTS in cells in absence of CPT | DT40 Tdp1-/- hTDP1 cells, no CPT, ATP luminescence, 48 h | Potency, µM (top dose mostly 46.2 µM), inactives show top-dose activity change, negative = growth inhibition, most hits filed as inhibitors | AID 686978, 2013 | 420,000 compounds, 15% hits; note: potency is the fitted concentration of half-maximal effect; % is set by controls: 0 for no effect and ±100 for the full control effect; nearly all actives have a fitted effect of over 55% in size
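Seeded 400 DT40-hTDP1 cells/well (vehicle DMSO, no 20 nM CPT); pinned compounds; ≥48 hr at 37 °C; CellTiter-Glo luminescence as viability measure.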
TDP1 cell CPT: qHTS for Inhibitors of human tyrosyl-DNA phosphodiesterase 1 (TDP1): qHTS in cells in presence of CPT | chicken DT40 Tdp1-/-;hTDP1 cells + 20 nM CPT, ATP luminescence, 48 h | Potency, µM (highest dose often 46.2 µM), without a hit: at the highest dose activity change, negative = growth inhibition, hits mostly inhibitors | 420,000 compounds, 12% hits | AID 686979, 2013; note: potency is the fitted concentration of half-maximal effect; % is set by controls: 0 for no effect and ±100 for the full control effect; nearly all actives have a fitted effect of over 55% in size
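Chicken DT40 Tdp1-/- cells stably complemented with human TDP1 were seeded at 400 cells/well in medium containing 20 nM camptothecin, exposed to pin-transferred compounds, and grown at 37 °C for at least 48 hr. Viability was read as ATP luminescence.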
DRD3 antagonist: qHTS of D3 Dopamine Receptor Antagonist: qHTS; max response, negative = inhibition, %; 360,000 compounds, 2.5% hits; D(3) dopamine receptor (Homo sapiens), P35462; D3R cells, DiscoveRx beta-arrestin luminescence, antagonist mode; active compounds read low; in the data active = max response below about -50%; inconclusive = no clear call, values can overlap the other calls; note: % is set by controls: 0 for no effect and ±100 for the full control effect
Target sequence (P35462 whole entry, looked up): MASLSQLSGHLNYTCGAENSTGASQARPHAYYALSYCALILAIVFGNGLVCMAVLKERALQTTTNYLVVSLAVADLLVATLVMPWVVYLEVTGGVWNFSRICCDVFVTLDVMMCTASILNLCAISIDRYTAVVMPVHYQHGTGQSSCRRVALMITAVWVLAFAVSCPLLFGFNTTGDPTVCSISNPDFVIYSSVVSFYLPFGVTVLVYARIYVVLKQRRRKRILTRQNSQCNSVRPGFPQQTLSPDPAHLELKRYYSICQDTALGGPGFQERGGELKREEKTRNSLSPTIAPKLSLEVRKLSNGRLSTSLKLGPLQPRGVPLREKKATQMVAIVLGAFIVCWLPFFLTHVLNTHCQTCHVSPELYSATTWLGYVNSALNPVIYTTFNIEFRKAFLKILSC
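Cells expressing the human receptor were seeded at 1500 cells/well, incubated overnight at 37 degrees C in 5% CO2, then exposed to library compounds with dopamine controls for 90 minutes at 37 degrees C before luminescent detection.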
IL1B secr inh: qHTS for Inhibitors of Inflammasome Signaling: IL-1-beta AlphaLISA Primary Screen; activity change, % at 57.5 µM; THP-1 LPS/ATP IL-1B secretion, AlphaLISA, 16 h; active compounds read low; 360,000 compounds, 4.7% hits; AID 743279, 2014; in the data active = activity change below about -50%; inconclusive = mostly about -30% to -49%; note: % is set by controls: 0 for no effect and ±100 for the full control effect
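Secreted IL-1B measured by AlphaLISA bead assay after 16 h compound exposure of THP-1 cells; compounds (final up to 57.5 uM) added 1 h before LPS (250 ng/mL) and ATP (1.25 mM) stimulation; lower signal means less secretion.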
DRD3 agonist: qHTS of D3 Dopamine Receptor Agonist: qHTS | D(3) dopamine receptor (Homo sapiens), P35462 | D3R DiscoveRx beta-arrestin cells, luminescence, 90 min | max activation, % | 410,000 compounds, 0.58% hits | AID 652048, 2013; in the data active = max activation above about 30%; note: 0% is about no effect
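Agonist-mode cell screen: cells plated at 1500/well and incubated overnight at 37 °C, then exposed to library compounds for 90 min at 37 °C. Detection reagent was added for 30–60 min at room temperature, and luminescence was read.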
* hit, by the source's call; ? = inconclusive; . = no result given; ! = a repeat was not active. Unless noted, calls come from the whole dose curve; as a rule, active = well fitted inhibition curve with a large enough effect; inconclusive = small, poorly fitted or top-dose-only effect; inactive = flat fitted curve, though single readings scatter.

SMILES	ClpP mod	DT40 TDP1 no CPT	TDP1 cell CPT	DRD3 antagonist	IL1B secr inh	DRD3 agonist
Cc1ccc(/C=C/c2onc(C)c2S(=O)(=O)N2CCC(C(=O)N3CC(C)Oc4ccccc43)CC2)cc1 (stereo not drawn)	?	11.6µM*	18.4µM*	.	.	-18.9
CCc1ccc(CNc2nc3nc(C)c(Cc4ccccc4)c(=O)n3[nH]2)cc1	-5.5%	?	?	.	.	-15.3
CN(C)S(=O)(=O)c1cccc(NC(=O)COc2cccc3ccccc23)c1	-0.6%	-14.6%	-25.6%	12.9	7.0	0.8
COc1cc(NC(=O)c2cccc3c2C(=O)N(Cc2cccnc2)C3)cc(OC)c1OC	-1.4%	?	?	17.3	-56.0*	0.6
O=[N+]([O-])c1ccc(-n2nnnc2-c2ccccc2)c([N+](=O)[O-])c1	-0.2%	2.91µM*	3.66µM*	-10.4	-64.1*	1.8
Cc1ccc(S(=O)(=O)NCc2cccnc2)cc1C(=O)N1CCCC1	.	-3.6%	-6.1%	0.0	16.1	18.7
OC1(c2ccc(OC(F)F)cc2)CSC(=Nc2cccnc2)N1Cc1ccco1 (stereo not drawn)	.	-88.3%	-75.7%	93.2	-77.3*	57.1*
Cc1ccc(OCc2ccc([N+](=O)[O-])cc2)c([N+](=O)[O-])n1	-2.7%	-2.2%	4.1%	-18.3	2.9	-0.3
CN(C)CCN(C(=O)c1ccc(Br)s1)c1nc2cc3c(cc2s1)OCCO3	.	-16.7%	7.1%	0.0	8.5	-6.6
CCC1OC(=O)C(C)[C@@H](O[C@H]2C[C@@](C)(OC)C(O)C(C)O2)C(C)[C@@H](O[C@@H]2OC(C)CC(N(C)C)C2O)[C@](C)(O)CC(C)/C(=N\OCOCCOC)[C@H](C)C(O)[C@]1(C)O (stereo partly drawn)	.	-16.5%	-17.2%	.	.	.
CCc1noc(C)c1C(=O)NC1CCCc2c1cnn2-c1cc(C)cc(C)c1 (stereo not drawn)	-4.4%	-0.7%	?	-2.6	-24.6	1.1
CC(C)c1ccc(C(=O)Nc2ccc(CN3CCOCC3)cc2)cc1	.	?	?	-12.4	-54.5*	-3.6
O=C(CCc1ccccc1)NCC(c1ccco1)N1CCc2ccccc21 (stereo not drawn)	-2.4%	4.11µM*	4.61µM*	-9.3	-7.0	-23.4
Fc1ccc(Nc2nnc(C(F)(F)F)s2)cc1	-8.8%	-27.0%	-13.4%	-8.0	-69.2*	1.6
CC(C)c1ccc(NC(=O)CN2C(=O)c3cccc4cccc2c34)cc1	-19.6%	-6.9%	-17.3%	.	.	6.6
O=C(CCN1C(=O)C2C3C=CC(C3)C2C1=O)NCc1cccnc1 (stereo not drawn)	12.6µM*	-11.4%	-0.1%	-23.8	13.2	10.3
Cc1cnc(CNc2cc(-c3ccccc3C)ncn2)cn1	.	-4.3%	1.0%	.	.	.
O=C(NCCc1c[nH]c2ccccc12)N[C@@H](Cc1ccccc1)C(=O)O	.	-12.0%	-12.5%	0.7	6.9	-3.0
O=C1c2ccccc2NC(c2ccc(OCc3ccccc3)c(OCc3ccccc3)c2)N1Cc1ccco1 (stereo not drawn)	4.3%	12.6µM*	11.2µM*	.	.	.
CCC(C)NC(=O)c1cc(C)no1 (stereo not drawn)	1.2%	-9.2%	-6.9%	-63.6*	-23.2	-8.8
CCCCN1CC(COCc2ccccc2)Oc2cccc(Oc3ccccc3)c2S1(=O)=O (stereo not drawn)	-2.9%	18.4µM*	?	-10.9	0.0	-0.6
C[C@]12CCC3c4ccc(O)cc4CCC3C1CC/C2=N\N (stereo partly drawn)	.	?	-25.6%	17.5	7.4	16.6
CCCCC(=O)NC(=S)Nc1cc(C(=O)O)ccc1OC	.	-5.1%	-4.4%	12.9	0.0	3.5
CC(C)c1nnc(NC(=O)CCC(=O)NC2CCCc3ccccc32)s1 (stereo not drawn)	1.7%	14.6µM*	?	-0.8	43.8	-10.6
O=C(NCc1ccco1)c1cnn2cccnc12	.	-2.1%	5.5%	4.3	-7.1	-6.5
SMILES	ClpP mod	DT40 TDP1 no CPT	TDP1 cell CPT	DRD3 antagonist	IL1B secr inh	DRD3 agonist
COc1cccc(C(C)(O)c2nc(-c3cc4ccccc4o3)cs2)c1 (stereo not drawn)	-1.7%	23.1µM*	16.4µM*	28.0	62.4	0.1
CCOC(=O)c1c(C)[nH]c(C(=O)NCCc2ccc(OC)c(OC)c2)c1C	.	14.6µM*	?	12.2	-4.9	5.1
CC(=O)NNc1nc(-c2ccc(NC(C)=O)cc2)cs1	-1.6%	6.2%	-11.8%	-3.1	-7.0	1.8
O=C(N/N=C/c1ccccc1O)c1ccncc1	0.5%	3.66µM*	4.61µM*!	11.0	110.1	4.9
CCCn1c2ccccc2c2cnn(CC(=O)NCCCN3CCN(c4ccccc4)CC3)c(=O)c21	3.2%	20.6µM*	?	-82.7*	?	3.5
CCOc1cc(CNc2ccccc2)cc(Br)c1OCc1ccccc1F	-0.6%	?	?	25.8	4.6	1.8
Cc1cc(NC(=O)C2CCCCC2)ccc1NC(=O)c1ccccc1Cl	15.8µM*	-24.8%	-3.0%	13.1	17.8	4.2
Cc1cc(C(=O)NC(Cc2ccccc2)C(=O)O)c(C)o1 (stereo not drawn)	.	-0.2%	-1.2%	-12.0	6.9	-1.7
CN(C)S(=O)(=O)c1ccc(C(=O)Nc2nnc(-c3ccc4c(c3)CCCC4)o2)cc1	-6.7%	5.17µM*	2.91µM*	0.8	3.8	3.9
CCOc1ccccc1OCCC(=O)OCC(=O)Nc1c(C)cc(C)cc1C	-1.2%	3.6%	7.0%	-15.9	-0.7	0.6
Cc1c(C(=O)N2CCCC2)sc(NC(=O)c2ccc(Cl)cc2)c1C#N	0.7%	?	-28.0%	-55.1*	15.3	-4.2
c1ccc(-c2nc(NCC3CCCO3)c3ccccc3n2)nc1 (stereo not drawn)	-1.6%	4.61µM*	5.17µM*	-52.8*	52.5	0.0
CC1=C(C(N)=O)C(c2cccnc2)n2nc(-c3cccc(C)c3)nc2N1 (stereo not drawn)	31.6µM*	?	-0.8%	13.0	-15.1	-0.9
CCOCCOC(=O)C1=C(C)N(C)C(=O)NC1c1ccccc1Cl (stereo not drawn)	-4.4%	-23.5%	-23.5%	-1.8	0.0	4.5
